Values joined by “and” are separate entries in the source; they are usually repeats but may differ in a detail not shown here. Equal entries are not always repeated. The whole screen tested about 5,500 compounds, of which about 2,000 (36%) were called active. Another 18% or so got no clear call; they are omitted. Some of the results follow. Values without a mark were called inactive. Cut-off read from the data, not from the text of the source: active = normalized growth mostly below about 0.91 (no sharp cut-off); inconclusive = no clear call, values can overlap the other calls; inactive = mostly above about 0.92.
Assay: chemical genetic growth profiling, strain panel (AID 1159580);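 note: tested at 20 µM; growth read once vehicle control cultures reached saturation at 30 °C; 1 = growth at the plate median or of vehicle wells; lower values mean less growth of the strain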
Conditions: S. cerevisiae deletion strains, growth OD

In the case of `CC(=O)OC[C@@]1(O)C[C@@]23CCC4c5ccoc5CC[C@]4(C)C2CC[C@@H]1C3` (some centres not stated), the normalized growth (locus YAL013W, strain DEP1, active compounds read low) is reported as 0.985, the normalized growth (locus YAL021C, strain ccr4, active compounds read low) is reported as 1.03 and the normalized growth (locus YAL026C, strain drs2, active compounds read low) is reported as 0.901 (active). The normalized growth (locus YAL030W, strain snc1, active compounds read low) was 1.02, the normalized growth (locus YBL061C, strain skt5, active compounds read low) was 0.988 and the normalized growth (locus YBR009C, strain hhf1, active compounds read low) was 0.97. For the same compound, the normalized growth (locus YBR021W, strain FUR4, active compounds read low) was 0.964, the normalized growth (locus YBR023C, strain chs3, active compounds read low) was 0.953 and the normalized growth (locus YBR171W, strain sec66, active compounds read low) was 0.986. It also gave a normalized growth (locus YBR229C, strain ROT2, active compounds read low) of 0.998, a normalized growth (locus YBR231C, strain swc5, active compounds read low) of 1.01 and a normalized growth (locus YBR279W, strain paf1, active compounds read low) of 1.02. It also gave a normalized growth (locus YCL011C, strain gbp2, active compounds read low) of 0.998, a normalized growth (locus YCL016C, strain dcc1, active compounds read low) of 0.975 and a normalized growth (locus YCL029C, strain bik1, active compounds read low) of 0.963. The normalized growth (locus YCL061C, strain MRC1, active compounds read low) was 0.98, the normalized growth (locus YCL069W, strain vba3, active compounds read low) was 1 and the normalized growth (locus YCR088W, strain abp1, active compounds read low) was 0.997. It also gave a normalized growth (locus YDL005C, strain med2, active compounds read low) of 1.02, a normalized growth (locus YDL035C, strain GPR1, active compounds read low) of 0.899 and a normalized growth (locus YDL040C, strain nat1, active compounds read low) of 1. It also gave a normalized growth (locus YDL074C, strain BRE1, active compounds read low) of 0.88, a normalized growth (locus YDL101C, strain DUN1, active compounds read low) of 0.986 and a normalized growth (locus YDL134C, strain PPH21, active compounds read low) of 0.973. For the same compound, the normalized growth (locus YDL185W, strain tfp1, active compounds read low) was 0.968, the normalized growth (locus YDL192W, strain arf1, active compounds read low) was 0.932 and the normalized growth (locus YDR001C, strain nth1, active compounds read low) was 1. For the same compound, the normalized growth (locus YDR069C, strain doa4, active compounds read low) was 1.02, the normalized growth (locus YDR101C, strain arx1, active compounds read low) was 0.965 and the normalized growth (locus YDR137W, strain rgp1, active compounds read low) was 0.805 (active). It also gave a normalized growth (locus YDR150W, strain NUM1, active compounds read low) of 0.948, a normalized growth (locus YDR159W, strain sac3, active compounds read low) of 0.991 and a normalized growth (locus YDR162C, strain NBP2, active compounds read low) of 0.97. The normalized growth (locus YDR195W, strain ref2) was 0.993, the normalized growth (locus YDR297W, strain sur2, active compounds read low) was 1.01 and the normalized growth (locus YDR318W, strain mcm21, active compounds read low) was 0.911 (active). It also gave a normalized growth (locus YDR334W, strain swr1, active compounds read low) of 1.01, a normalized growth (locus YDR335W, strain msn5, active compounds read low) of 1 and a normalized growth (locus YDR388W, active compounds read low) of 0.977. For the same compound, the normalized growth (locus YDR392W, strain spt3, active compounds read low) was 0.576 (active), the normalized growth (locus YDR502C, strain sam2, active compounds read low) was 0.956 and the normalized growth (locus YEL003W, strain gim4, active compounds read low) was 1. For the same compound, the normalized growth (locus YEL037C, strain rad23, active compounds read low) was 0.992, the normalized growth (locus YEL061C, strain CIN8 (second series), active compounds read low) was 1 and the normalized growth (locus YEL061C, strain CIN8, active compounds read low) was 0.986. It also gave a normalized growth (locus YER015W, strain faa2, active compounds read low) of 1.01, a normalized growth (locus YER016W, strain bim1, active compounds read low) of 0.996 and a normalized growth (locus YER110C, active compounds read low) of 0.95. It also gave a normalized growth (locus YER111C, strain swi4, active compounds read low) of 0.995, a normalized growth (locus YER155C, strain BEM2 (second series), active compounds read low) of 0.987 and a normalized growth (locus YER155C, strain BEM2, active compounds read low) of 0.972. The normalized growth (locus YER167W, strain BCK2, active compounds read low) was 0.929, the normalized growth (locus YFR010W, strain ubp6, active compounds read low) was 0.985 and the normalized growth (locus YGL078C, strain dbp3, active compounds read low) was 0.966. It also gave a normalized growth (locus YGL086W, strain mad1, active compounds read low) of 0.931, a normalized growth (locus YGL167C, strain pmr1, active compounds read low) of 1 and a normalized growth (locus YGL173C, strain kem1, active compounds read low) of 1.03. It also gave a normalized growth (locus YGL227W, strain vid30, active compounds read low) of 1.01, a normalized growth (locus YGL240W, strain doc1, active compounds read low) of 1 and a normalized growth (locus YGL248W, strain PDE1, active compounds read low) of 0.98. For the same compound, the normalized growth (locus YGL253W, strain hxk2, active compounds read low) was 0.91 (active), the normalized growth (locus YGR078C, strain PAC10, active compounds read low) was 0.934 and the normalized growth (locus YGR135W, strain pre9, active compounds read low) was 0.95. For the same compound, the normalized growth (locus YGR229C, strain SMI1, active compounds read low) was 0.804 (active), the normalized growth (locus YGR252W, strain gcn5, active compounds read low) was 0.912 and the normalized growth (locus YHR013C, strain ard1, active compounds read low) was 1.19 [resistant] (active). The normalized growth (locus YHR027C, strain rpn1, active compounds read low) was 1.01, the normalized growth (locus YHR030C, strain SLT2, active compounds read low) was 0.943 and 0.867 and the normalized growth (locus YHR079C, strain IRE1 (second series), active compounds read low) was 0.924 (active). For the same compound, the normalized growth (locus YHR079C, strain IRE1, active compounds read low) was 0.918, the normalized growth (locus YHR094C, strain hxt1, active compounds read low) was 0.96 and the normalized growth (locus YHR129C, strain ARP1, active compounds read low) was 0.985. The normalized growth (locus YHR142W, strain chs7, active compounds read low) was 0.846 (active), the normalized growth (locus YHR200W, strain rpn10, active compounds read low) was 0.96 and the normalized growth (locus YIL066C, strain RNR3, active compounds read low) was 0.981. It also gave a normalized growth (locus YIL073C, strain SPO22, active compounds read low) of 0.991, a normalized growth (locus YIL125W, strain kgd1, active compounds read low) of 0.965 and a normalized growth (locus YIR030C, strain dcg1, active compounds read low) of 0.974. The normalized growth (locus YJL092W, strain hpr5, active compounds read low) was 1, the normalized growth (locus YJL095W, strain BCK1 (second series), active compounds read low) was 1.01 and the normalized growth (locus YJL095W, strain BCK1, active compounds read low) was 0.909 and 0.89. The normalized growth (locus YJL115W, strain asf1, active compounds read low) was 1.01, the normalized growth (locus YJL129C, strain trk1, active compounds read low) was 0.984 and the normalized growth (locus YJL134W, strain LCB3, active compounds read low) was 0.973. The normalized growth (locus YJL154C, strain vps35, active compounds read low) was 1, the normalized growth (locus YJL164C, strain tpk1, active compounds read low) was 0.973 and the normalized growth (locus YJL166W, strain qcr8, active compounds read low) was 0.996. It also gave a normalized growth (locus YJL168C, strain set2, active compounds read low) of 0.983, a normalized growth (locus YJL187C, strain SWE1 (second series), active compounds read low) of 0.961 and a normalized growth (locus YJL187C, strain SWE1, active compounds read low) of 1.01. The normalized growth (locus YJR043C, strain POL32, active compounds read low) was 0.954 and the normalized growth (locus YJR066W, strain TOR1, active compounds read low) was 0.825 (active).

Source: PubChem BioAssay AID1159580 (chemical genetic matrix, 2015)
